Hits are enriched below; roughly 21% of the tested compounds scored in any of these assays.
RORg inh = blocks mouse ROR gamma transcriptional activity; P51450; 310,000 compounds, 5.4% hits; Drosophila S2 Gal4-RORgamma UAS-luciferase reporter, 20 h; Potency, µM (titrated, usually from 53.6 µM), for the others: top-dose activity change, negative = inhibition, most hits filed as inhibitors; AID 2551; also: potency is read from the fitted curve at half-maximal effect; nearly all actives have a fitted effect of over 60% in size
Target sequence (P51450 whole entry, looked up, the tested form may be a part): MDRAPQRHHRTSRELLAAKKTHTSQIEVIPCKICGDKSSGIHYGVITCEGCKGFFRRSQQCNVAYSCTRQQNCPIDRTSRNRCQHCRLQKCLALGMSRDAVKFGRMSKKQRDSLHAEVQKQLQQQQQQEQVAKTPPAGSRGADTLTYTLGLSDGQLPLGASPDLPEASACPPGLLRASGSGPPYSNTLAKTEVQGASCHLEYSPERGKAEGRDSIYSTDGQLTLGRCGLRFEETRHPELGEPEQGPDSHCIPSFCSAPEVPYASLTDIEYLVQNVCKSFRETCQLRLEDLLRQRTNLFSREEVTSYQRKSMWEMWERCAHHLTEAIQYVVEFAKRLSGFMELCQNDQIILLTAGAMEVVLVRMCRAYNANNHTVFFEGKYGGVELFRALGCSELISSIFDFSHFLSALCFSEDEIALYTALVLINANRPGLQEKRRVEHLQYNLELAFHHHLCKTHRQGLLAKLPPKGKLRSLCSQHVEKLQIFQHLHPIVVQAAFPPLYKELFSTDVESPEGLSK
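Drosophila S2 cells stably expressing Gal4-DBD/mouse RORγ fusion under metallothionein promoter plus UAS-luciferase; compound 1 h, then 700 uM CuSO4 induction for 20 h at ambient temperature; inhibition read as reduced luminescence.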
IL1B secr inh = inhibitors of inflammasome signaling (IL-1 beta secretion) | activity change, % at 57.5 µM | 360,000 compounds, 4.7% hits | THP-1 LPS/ATP IL-1B secretion, AlphaLISA, 16 h; hits give low values; in the data active = activity change below about -50%; inconclusive = mostly about -30% to -49%
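THP-1 cells pretreated 1 hr with compounds (up to 57.5 uM final), then stimulated with LPS (250 ng/mL final) plus ATP (1.25 mM final); secreted IL-1B measured by AlphaLISA after 16 hr, decreased signal indicating inhibition.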
TDP1 cell noCPT = qHTS for Inhibitors of human tyrosyl-DNA phosphodiesterase 1 (TDP1): qHTS in cells in absence of CPT | DT40 Tdp1-/- hTDP1 cells, no CPT, ATP luminescence, 48 h | Potency, µM (highest dose often 46.2 µM), for the others: at the top dose activity change, negative = growth inhibition, hits mostly inhibitors | 420,000 compounds, 15% hits | AID 686978, 2013; also: potency is read from the fitted curve at half-maximal effect; nearly all actives have a fitted effect of over 55% in size
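Chicken DT40 Tdp1-/- cells stably complemented with human TDP1 were seeded at 400 cells/well with DMSO in place of 20 nM camptothecin. After compound pinning, cells grew at least 48 hr at 37 °C; viability read by CellTiter-Glo luminescence.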
VP16 counter = Gal4-VP16 reporter inhibition counter-screen | Drosophila S2 Gal4-VP16 UAS-luciferase, luminescence, 20 h | Potency, µM (doses to about 53.6 µM), without a hit: top-dose activity, negative = inhibition, usual class: inhibitors | 310,000 compounds, 3.5% hits | AID 2546;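 also: Gal4-VP16 expression switched on by copper sulfate through the metallothionein promoter; potency is read from the fitted curve at half-maximal effect; nearly all actives have a fitted effect of over 50% in size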
ELG1 repair inh = inhibitors of ELG1-dependent DNA repair in HEK293T cells | 330,000 compounds, 2.3% hits | HEK293T ELG1-luciferase reporter, luminescence, 16 h; DNA damage induced by 5-fluorouridine | Potency, µM (titrated, usually from 46.1 µM), without a hit: at the top dose activity change, negative = inhibition, actives largely listed as inhibitors; also: potency is read from the fitted curve at half-maximal effect; nearly all actives have a fitted effect of over 55% in size
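Overnight (16 hr) co-exposure of 2,000 cells/well to 5-fluorouridine and compound at 37 °C preceded detection. Luciferase was quantified via ONE-Glo luminescence; loss of signal denotes inhibition.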
TDP1 cell CPT = DT40-hTDP1 cell growth loss with CPT | chicken DT40 Tdp1-/-;hTDP1 cells + 20 nM CPT, ATP luminescence, 48 h | Potency, µM (doses to about 46.2 µM), for the others: at the top dose activity change, negative = growth inhibition, hits mostly inhibitors | 420,000 compounds, 12% hits; also: potency is read from the fitted curve at half-maximal effect; nearly all actives have a fitted effect of over 55% in size
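Cell growth measured by CellTiter-Glo luminescence after a minimum 48 h, 37 C compound exposure with 20 nM CPT in Tdp1-knockout DT40 cells stably expressing hTDP1, seeded 400/well; qHTS titration format.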
Numbers without * were called inactive; ! = repeats disagree; [ ] = dose if it differs, or a comment. Unless noted, calls follow the shape of the dose curve; as a rule, active = well fitted curve in the direction sought with a large enough effect; inconclusive = small, poorly fitted or top-dose-only effect, or another doubt; inactive = no such curve, though single readings can be large; an effect the other way counts as inactive or inconclusive. % is scaled to controls: 0 for no effect and ±100 for the full control effect.

Screening C#CCOc1ccccc1/C=N/NC(=O)c1ccccc1OCc1ccccc1 returned RORg inh -17.8%, IL1B secr inh -4.8, TDP1 cell noCPT 20.6µM*, VP16 counter -7.1%, ELG1 repair inh inconclusive and TDP1 cell CPT inconclusive.
`CCCCn1c(N)c(N(CCOC)C(=O)CSCc2ccc(C)cc2)c(=O)[nH]c1=O` gave IL1B secr inh 3.1, TDP1 cell noCPT -10.2%, ELG1 repair inh 1.0% and TDP1 cell CPT -7.0%.
`NC(=O)C1CCN(c2nc(-c3ccccc3)nc3c2oc2ccccc23)CC1` gave RORg inh -11.4%, IL1B secr inh -71.2*, TDP1 cell noCPT inconclusive, VP16 counter -0.8%, ELG1 repair inh inconclusive and TDP1 cell CPT inconclusive.
`CCC(C)N(C(=O)CSc1nc(C)nc2ccccc12)C1CCS(=O)(=O)C1` (stereo not drawn) gave IL1B secr inh -58.8*, TDP1 cell noCPT inconclusive, ELG1 repair inh -29.0% and TDP1 cell CPT 0.7%.
`CCOC(=O)c1c(NC(=O)COC(=O)c2nc(Cl)ccc2Cl)sc(C(=O)NC)c1C` gave IL1B secr inh 8.4, TDP1 cell noCPT -26.5%, ELG1 repair inh inconclusive and TDP1 cell CPT -5.3%.
`COc1cccc(/C(C#N)=C/c2c(-c3ccc(Cl)cc3)nc3c(C)cccn23)c1` gave RORg inh 4.1%, IL1B secr inh -65.4*, TDP1 cell noCPT 18.4µM*, VP16 counter 1.8%, ELG1 repair inh 14.6µM* and TDP1 cell CPT 20.6µM*.
Cc1ccccc1NC(=O)c1onc2c1CCCC2 was read as RORg inh -33.4%, IL1B secr inh 8.5, TDP1 cell noCPT -29.2%, VP16 counter -3.9%, ELG1 repair inh inconclusive and TDP1 cell CPT inconclusive.
Cc1ccc(C(=O)N2CCN(c3cccc(Cl)c3)CC2)cc1C was read as RORg inh -42.1%, IL1B secr inh 15.9, TDP1 cell noCPT 25.9µM*, VP16 counter 17.4%, ELG1 repair inh -20.2% and TDP1 cell CPT inconclusive.
`CCOc1ccc(S(=O)(=O)N2CCOCC2)cc1NC(=O)C1=COCCO1` gave IL1B secr inh 0.0, TDP1 cell noCPT 4.5%, ELG1 repair inh inconclusive and TDP1 cell CPT 10.4%.
For Cc1ccc(NC(=O)COC(=O)C2COc3ccccc3O2)cc1 (stereo not drawn) the results were IL1B secr inh 40.4, TDP1 cell noCPT 21.1%, ELG1 repair inh 13.0% and TDP1 cell CPT -2.3%.
Screening Cn1c(NCc2ccco2)nc2c1c(=O)n(Cc1ccc(Cl)c(Cl)c1)c(=O)n2C returned RORg inh inconclusive, IL1B secr inh inconclusive, TDP1 cell noCPT 18.4µM*, VP16 counter -1.6%, ELG1 repair inh -9.8% and TDP1 cell CPT inconclusive.
Cc1ccc(NC(=O)CCn2nc(C)c(S(=O)(=O)N3CCCCC3)c2C)cc1Cl was read as TDP1 cell noCPT 16.4µM* and TDP1 cell CPT inconclusive.
Screening FC(F)(F)c1ccccc1NC(=S)N1CCN(c2ccccn2)CC1 returned RORg inh inconclusive, IL1B secr inh 9.4, TDP1 cell noCPT -23.4%, VP16 counter 2.2%, ELG1 repair inh inconclusive and TDP1 cell CPT -19.0%.
`Fc1ccc(Nc2nc(N3CCOCC3)nc(N3CCOCC3)n2)cc1Cl` gave RORg inh -10.3%, IL1B secr inh -26.6, TDP1 cell noCPT -21.4%, VP16 counter -1.2%, ELG1 repair inh inconclusive and TDP1 cell CPT inconclusive.
`CCOC(=O)C1=CN(Cc2cccc(Br)c2)S(=O)(=O)N(CC)C1C` (stereo not drawn) gave IL1B secr inh -20.3, TDP1 cell noCPT inconclusive, ELG1 repair inh 2.9% and TDP1 cell CPT inconclusive.
`O=C(c1cnn2c(C(F)(F)F)cc(-c3ccc4c(c3)OCO4)nc12)N1CCCCC1` gave RORg inh 4.3%, IL1B secr inh inconclusive, TDP1 cell noCPT -22.9%, VP16 counter -3.0%, ELG1 repair inh -25.2% and TDP1 cell CPT inconclusive.
`c1ccc2c(N3CCCCC3)nc(N3CCCCC3)nc2c1` gave RORg inh inconclusive, IL1B secr inh 4.1, TDP1 cell noCPT inconclusive, VP16 counter 4.5%, ELG1 repair inh -1.1% and TDP1 cell CPT 18.4µM*.
Screening CNC[C@H](O)[C@@H](O)[C@H](O)[C@H](O)CO returned TDP1 cell noCPT -10.3% and TDP1 cell CPT -0.5%.
`CCOc1ccc(-c2nc(CN3CCCC(C(=O)N4CCOCC4)C3)c(C)o2)cc1` (stereo not drawn) gave RORg inh 1.9%, IL1B secr inh 42.3, TDP1 cell noCPT -3.4%, VP16 counter -21.2%, ELG1 repair inh 20.5% and TDP1 cell CPT -21.4%.
For Brc1ccc(CSc2ccc3nnc(-c4cccnc4)n3n2)cc1 the results were RORg inh 5.9%, IL1B secr inh -21.4, TDP1 cell noCPT 20.6µM*, VP16 counter -9.5%, ELG1 repair inh -10.1% and TDP1 cell CPT inconclusive.
Screening CC(=N)c1c(O)c2ccccc2oc1=O returned RORg inh 1.9%, IL1B secr inh inconclusive, TDP1 cell noCPT 14.2%, VP16 counter 21.9%, ELG1 repair inh inconclusive and TDP1 cell CPT -6.6%.
CCN(C[C@H]1N[C@@](Cc2ccccc2)(C(=O)OC)[C@H]2C(=O)N(Cc3ccccc3)C(=O)[C@@H]12)C(=O)Nc1ccc(Cl)cc1 was read as IL1B secr inh -13.5, TDP1 cell noCPT 18.4µM*, ELG1 repair inh 3.3% and TDP1 cell CPT inconclusive.
For O=c1c(Cl)c(Cl)cnn1Cc1ccc(F)cc1 the results were RORg inh inconclusive, IL1B secr inh -98.8*, TDP1 cell noCPT 13µM*, VP16 counter inconclusive, ELG1 repair inh inconclusive and TDP1 cell CPT -112.4%.
Oc1ccc(N=Cc2ccc(O)c(O)c2)cc1 was read as RORg inh 4.47µM*, IL1B secr inh -55.3*, TDP1 cell noCPT inconclusive, VP16 counter 10µM*, ELG1 repair inh -18.2% and TDP1 cell CPT inconclusive.
`COCCNC(=O)C1(C)CCCN(C(=O)c2cc(F)ccc2C)C1` (stereo not drawn) gave IL1B secr inh 17.0, TDP1 cell noCPT 3.2% and TDP1 cell CPT -1.8%.
`CCc1cc2c(=O)n(Cc3ccco3)c(SCC(=O)NCC3CCCO3)nc2s1` (stereo not drawn) gave RORg inh inconclusive, IL1B secr inh -6.1, TDP1 cell noCPT 16.4µM*, VP16 counter 19.4%, ELG1 repair inh inconclusive and TDP1 cell CPT 14.6µM*.
Screening O=C(C1CC1)N1CCc2cc(Br)c(S(=O)(=O)N3CCCCCC3)cc21 returned IL1B secr inh 11.9, TDP1 cell noCPT inconclusive and TDP1 cell CPT 16.4µM*.
Screening O=C(NCc1cccnc1)c1ccc(NS(=O)(=O)c2cccc([N+](=O)[O-])c2)cc1 returned IL1B secr inh 10.6, TDP1 cell noCPT -8.2%, ELG1 repair inh 5.5% and TDP1 cell CPT -12.9%.

From PubChem
